Of roughly 8,800 targets only a part is listed; those with a hit were picked by preference. About 0.5% of all pairs of compound and target were hits.
compound: C1COCCN1CCN2C3=CC=CC=C3N=C2NC(=O)C4=CC(=CC=C4)[N+](=O)[O-] [IRAK-1-4 Inhibitor I]; test: log2 fold change, soluble protein after heating vs DMSO (PISA); higher = thermal stabilisation; K562 lysate, 10 uM; active = over 0.2 and 3.5 SD of the protein, either way, in both replicates (recomputed)
Summary of the method: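 Dounce homogenisation of K562 pellets in PBS pH 7.4 with 1 mM MgCl2 produced a crude extract, used at 1 mg/mL protein. Exposure to 10 μM compound lasted 30 min, and aliquots were then heated for 3 min across 48°C-58°C, pooled and brought to 0.5% NP-40 at 4°C. The supernatant after 21,000xg for 90 min was quantified by TMTpro 16plex LC-MS/MS with channel sums equalised. Duplicate values are given as log-two fold change in thermal stability relative to solvent controls.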

Chain of UniProt Q8WV92 (Q8WV92 whole entry, looked up): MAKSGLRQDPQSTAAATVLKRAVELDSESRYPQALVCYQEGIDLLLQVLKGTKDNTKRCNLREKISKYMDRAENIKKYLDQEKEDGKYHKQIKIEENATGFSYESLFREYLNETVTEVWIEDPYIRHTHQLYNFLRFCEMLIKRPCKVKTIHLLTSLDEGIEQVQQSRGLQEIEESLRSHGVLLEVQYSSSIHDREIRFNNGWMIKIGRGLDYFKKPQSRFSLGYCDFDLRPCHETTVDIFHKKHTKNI
Chain of UniProt O94822 (O94822 whole entry, looked up): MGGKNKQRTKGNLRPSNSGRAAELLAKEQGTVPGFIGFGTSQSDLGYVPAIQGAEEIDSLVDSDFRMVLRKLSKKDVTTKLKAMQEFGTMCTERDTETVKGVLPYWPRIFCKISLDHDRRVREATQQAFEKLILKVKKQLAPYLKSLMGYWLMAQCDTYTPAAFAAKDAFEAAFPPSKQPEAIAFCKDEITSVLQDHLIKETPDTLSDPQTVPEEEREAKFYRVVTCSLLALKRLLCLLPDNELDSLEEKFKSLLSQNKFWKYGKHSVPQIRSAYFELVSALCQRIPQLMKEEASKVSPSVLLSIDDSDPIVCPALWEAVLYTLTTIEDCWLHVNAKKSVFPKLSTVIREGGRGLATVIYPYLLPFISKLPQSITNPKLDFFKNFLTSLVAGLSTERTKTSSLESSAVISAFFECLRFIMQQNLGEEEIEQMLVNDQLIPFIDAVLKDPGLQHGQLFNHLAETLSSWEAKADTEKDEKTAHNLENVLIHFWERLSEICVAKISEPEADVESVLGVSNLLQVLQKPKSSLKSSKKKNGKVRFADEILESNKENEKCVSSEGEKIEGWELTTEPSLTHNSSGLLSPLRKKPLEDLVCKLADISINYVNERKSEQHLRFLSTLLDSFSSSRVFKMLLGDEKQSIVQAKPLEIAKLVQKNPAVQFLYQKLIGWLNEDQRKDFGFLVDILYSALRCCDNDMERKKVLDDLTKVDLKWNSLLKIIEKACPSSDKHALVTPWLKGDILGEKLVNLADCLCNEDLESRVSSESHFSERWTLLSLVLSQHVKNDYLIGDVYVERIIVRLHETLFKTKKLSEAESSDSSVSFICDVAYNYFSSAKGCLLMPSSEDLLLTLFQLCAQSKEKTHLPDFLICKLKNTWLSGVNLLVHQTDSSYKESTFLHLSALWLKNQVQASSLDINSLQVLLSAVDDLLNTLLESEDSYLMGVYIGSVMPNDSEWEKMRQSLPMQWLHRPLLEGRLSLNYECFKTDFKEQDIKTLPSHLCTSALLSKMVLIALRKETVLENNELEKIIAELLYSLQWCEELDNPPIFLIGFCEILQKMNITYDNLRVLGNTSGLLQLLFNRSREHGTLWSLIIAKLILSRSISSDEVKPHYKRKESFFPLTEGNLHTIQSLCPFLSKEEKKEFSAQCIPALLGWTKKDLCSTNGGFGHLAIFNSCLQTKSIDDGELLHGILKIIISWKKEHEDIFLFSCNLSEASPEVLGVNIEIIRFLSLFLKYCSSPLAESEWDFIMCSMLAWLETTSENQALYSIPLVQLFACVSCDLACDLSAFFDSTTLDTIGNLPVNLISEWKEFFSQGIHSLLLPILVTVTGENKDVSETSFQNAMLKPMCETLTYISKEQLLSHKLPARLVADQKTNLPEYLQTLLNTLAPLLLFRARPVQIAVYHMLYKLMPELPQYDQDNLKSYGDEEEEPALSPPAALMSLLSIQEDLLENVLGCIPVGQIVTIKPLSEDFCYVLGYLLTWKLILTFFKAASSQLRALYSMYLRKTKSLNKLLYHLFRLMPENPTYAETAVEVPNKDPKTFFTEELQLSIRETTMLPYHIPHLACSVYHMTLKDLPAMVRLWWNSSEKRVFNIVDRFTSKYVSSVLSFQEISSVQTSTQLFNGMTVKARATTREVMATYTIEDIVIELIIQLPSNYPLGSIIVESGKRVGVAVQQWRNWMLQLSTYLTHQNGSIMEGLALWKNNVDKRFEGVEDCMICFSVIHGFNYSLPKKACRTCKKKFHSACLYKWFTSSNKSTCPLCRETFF
Chain of UniProt Q7Z3D4 (Q7Z3D4 whole entry, looked up): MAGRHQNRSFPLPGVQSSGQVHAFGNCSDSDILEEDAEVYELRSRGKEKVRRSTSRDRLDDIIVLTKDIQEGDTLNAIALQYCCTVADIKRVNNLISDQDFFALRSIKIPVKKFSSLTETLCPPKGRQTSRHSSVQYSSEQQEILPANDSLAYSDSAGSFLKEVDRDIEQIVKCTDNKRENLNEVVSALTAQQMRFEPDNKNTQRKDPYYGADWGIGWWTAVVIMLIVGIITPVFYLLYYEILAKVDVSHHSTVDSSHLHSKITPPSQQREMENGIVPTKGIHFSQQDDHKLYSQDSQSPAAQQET
Chain of UniProt Q9GZY8 (Q9GZY8 whole entry, looked up): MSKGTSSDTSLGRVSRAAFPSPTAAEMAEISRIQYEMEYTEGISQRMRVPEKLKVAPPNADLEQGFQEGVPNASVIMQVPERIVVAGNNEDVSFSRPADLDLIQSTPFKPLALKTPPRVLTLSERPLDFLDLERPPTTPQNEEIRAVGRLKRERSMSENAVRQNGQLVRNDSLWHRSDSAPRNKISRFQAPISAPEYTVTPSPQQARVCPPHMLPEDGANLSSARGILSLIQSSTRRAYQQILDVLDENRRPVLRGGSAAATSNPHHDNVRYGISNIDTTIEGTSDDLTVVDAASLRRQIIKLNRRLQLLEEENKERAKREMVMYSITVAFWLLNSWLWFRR
Chain of UniProt P07948 (P07948 whole entry, looked up): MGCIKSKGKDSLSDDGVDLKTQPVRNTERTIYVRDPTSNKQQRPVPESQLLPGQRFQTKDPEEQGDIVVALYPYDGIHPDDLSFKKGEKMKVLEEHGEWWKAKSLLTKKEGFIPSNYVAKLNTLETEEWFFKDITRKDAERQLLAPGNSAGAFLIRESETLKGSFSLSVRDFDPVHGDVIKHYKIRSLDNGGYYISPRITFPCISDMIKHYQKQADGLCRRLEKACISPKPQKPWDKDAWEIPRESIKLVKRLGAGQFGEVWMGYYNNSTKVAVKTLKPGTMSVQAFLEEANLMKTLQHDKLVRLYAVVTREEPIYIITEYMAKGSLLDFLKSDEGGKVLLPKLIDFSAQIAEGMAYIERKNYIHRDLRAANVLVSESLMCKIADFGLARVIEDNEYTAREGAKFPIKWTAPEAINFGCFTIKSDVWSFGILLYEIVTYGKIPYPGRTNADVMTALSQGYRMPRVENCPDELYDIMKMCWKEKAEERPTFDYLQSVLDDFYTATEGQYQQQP
Chain of UniProt Q9UBU8 (Q9UBU8 whole entry, looked up): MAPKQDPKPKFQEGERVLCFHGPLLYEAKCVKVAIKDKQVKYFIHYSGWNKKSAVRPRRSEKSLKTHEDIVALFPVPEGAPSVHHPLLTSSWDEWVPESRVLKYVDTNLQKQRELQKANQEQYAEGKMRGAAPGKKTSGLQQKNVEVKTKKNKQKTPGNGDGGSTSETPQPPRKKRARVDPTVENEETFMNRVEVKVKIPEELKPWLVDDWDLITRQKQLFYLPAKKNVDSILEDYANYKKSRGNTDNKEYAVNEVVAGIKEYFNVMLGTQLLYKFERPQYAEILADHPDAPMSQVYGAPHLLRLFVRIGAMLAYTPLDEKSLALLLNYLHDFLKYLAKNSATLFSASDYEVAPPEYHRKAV
Chain of UniProt Q99797 (Q99797 whole entry, looked up): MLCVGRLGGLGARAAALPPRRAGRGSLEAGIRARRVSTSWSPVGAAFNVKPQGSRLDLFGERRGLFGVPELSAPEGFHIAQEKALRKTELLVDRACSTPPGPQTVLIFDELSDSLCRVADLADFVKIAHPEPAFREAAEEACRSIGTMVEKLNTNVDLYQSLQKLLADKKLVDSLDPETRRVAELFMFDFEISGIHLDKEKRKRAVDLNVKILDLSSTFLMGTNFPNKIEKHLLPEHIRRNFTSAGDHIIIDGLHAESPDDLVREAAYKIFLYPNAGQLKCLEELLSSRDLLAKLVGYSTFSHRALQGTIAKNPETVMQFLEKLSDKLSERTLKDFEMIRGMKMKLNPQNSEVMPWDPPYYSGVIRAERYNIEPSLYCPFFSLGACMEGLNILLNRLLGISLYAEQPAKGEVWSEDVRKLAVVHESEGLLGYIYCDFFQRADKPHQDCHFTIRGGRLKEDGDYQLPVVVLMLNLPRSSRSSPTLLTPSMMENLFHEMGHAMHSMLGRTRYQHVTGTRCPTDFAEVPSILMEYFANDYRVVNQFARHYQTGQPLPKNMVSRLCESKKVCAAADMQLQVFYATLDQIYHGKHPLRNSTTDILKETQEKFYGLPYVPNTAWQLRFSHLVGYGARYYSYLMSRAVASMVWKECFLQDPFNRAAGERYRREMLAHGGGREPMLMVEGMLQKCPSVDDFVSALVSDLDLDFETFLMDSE
Chain of UniProt Q9BVC4 (Q9BVC4 whole entry, looked up): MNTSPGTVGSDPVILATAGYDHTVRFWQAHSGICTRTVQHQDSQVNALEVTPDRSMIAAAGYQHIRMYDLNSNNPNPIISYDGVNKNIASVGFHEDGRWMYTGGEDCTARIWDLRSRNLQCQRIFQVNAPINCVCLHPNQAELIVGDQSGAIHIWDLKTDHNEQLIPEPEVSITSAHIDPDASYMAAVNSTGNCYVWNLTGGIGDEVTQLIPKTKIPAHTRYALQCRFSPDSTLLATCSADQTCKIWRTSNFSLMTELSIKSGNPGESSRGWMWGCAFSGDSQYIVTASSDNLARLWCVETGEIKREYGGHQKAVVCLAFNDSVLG
Chain of UniProt Q96G25 (Q96G25 whole entry, looked up): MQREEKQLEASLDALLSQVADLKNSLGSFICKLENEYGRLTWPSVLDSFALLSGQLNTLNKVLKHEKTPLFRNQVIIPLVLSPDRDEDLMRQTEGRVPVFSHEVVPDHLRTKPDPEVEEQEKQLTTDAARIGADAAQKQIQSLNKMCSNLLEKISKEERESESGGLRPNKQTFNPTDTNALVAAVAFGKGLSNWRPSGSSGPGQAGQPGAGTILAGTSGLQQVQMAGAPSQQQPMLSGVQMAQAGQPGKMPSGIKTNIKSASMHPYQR

log2 fold change, inactive:
MLST8 (UniProt Q9BVC4) -0.001
MIPEP (UniProt Q99797) -0.004
LSS (UniProt P48449) 0
LIG3 (UniProt P49916) -0.035
LSG1 (UniProt Q9H089) -0.048
MFF isoform 2 (UniProt Q9GZY8) 0.018
LIG4 (UniProt P49917) -0.001
MICU2 (UniProt Q8IYU8) -0.044
MAP7D3 (UniProt Q8IWC1) -0.017
LARS2 (UniProt Q15031) -0.021
LUC7L (UniProt Q9NQ29) -0.026
MED8 isoform 2 (UniProt Q96G25) -0.005
MAP4 (UniProt P27816) 0.024
MITD1 (UniProt Q8WV92) -0.033
MIF4GD isoform 3 (UniProt A9UHW6) -0.04
LRCH3 (UniProt Q96II8) 0.028
MLH1 (UniProt P40692) -0.002
MAP4 (UniProt E7EVA0) 0.037
MBOAT2 (UniProt Q6ZWT7) -0.065
LYSMD3 (UniProt Q7Z3D4) -0.01
KPNA4 (UniProt O00629) 0.038
LYN (UniProt P07948) 0.487
KPNA2 (UniProt P52292) -0.02
MICB, A0A140T979 0.023
KIF26A (UniProt Q9ULI4) 0.093
MORF4L1 isoform 2 (UniProt Q9UBU8) 0.013
LBR (UniProt Q14739) 0.028
MAP11 (UniProt Q8WVR3) -0.02
KNSTRN (UniProt Q9Y448) -0.039
KNL1 (UniProt Q8NG31) 0.002
MAST4 (UniProt O15021) -0.008
LTN1 isoform 3 (UniProt O94822) 0.006
MECR (UniProt Q9BV79) 0.025
MAP4K2 (UniProt Q12851) -0.046
MAPK8 isoform 3 (UniProt P45983) -0.016
MPZL1 (UniProt O95297) 0.015
MRPL28 (UniProt Q13084) -0.03
KRI1 (UniProt Q8N9T8) 0.047
MPP1 (UniProt Q00013) -0.007

Source: the supplement of paper PMC10849652
